In all, about 35,000 sequences were measured (“fluorescence intensity (a.u.)”: median about 10,000, highest 2% from about 52,000 on). What follows is part of a selection rich in the highest values, with near analogues and random picks from the rest.
Biological target: T1, OsWOX13 (Oryza sativa, UniProt Q5QMM3 1-267)
T1 sequence: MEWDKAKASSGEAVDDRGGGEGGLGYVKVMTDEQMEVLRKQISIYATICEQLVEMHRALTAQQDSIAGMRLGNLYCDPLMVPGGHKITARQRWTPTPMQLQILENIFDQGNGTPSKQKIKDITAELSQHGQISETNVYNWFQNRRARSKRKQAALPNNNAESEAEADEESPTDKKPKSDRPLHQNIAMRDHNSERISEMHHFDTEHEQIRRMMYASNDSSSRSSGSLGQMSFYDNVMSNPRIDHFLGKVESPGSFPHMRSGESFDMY
Experiment: protein-binding microarray (RPBM); PBS, 2% BSA, 51.3 ng/ul salmon testes DNA, 50 uM zinc acetate, 200 nM TF, 25 C, 1 h; high values mean tight binding
Settings: protein: recombinant; tags: N-terminal polyhistidine and DsRed monomer fusion (pET32a); label: CyDye5-dUTP incorporated in the synthesized complementary strand; 3' TTTTT single-stranded linker to array surface; dsDNA, one strand shown
Method in brief: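 Per-feature fluorescence intensity (arbitrary units), read on an Axon 4000B scanner, is the binding signal. Transcription factors carrying an N-terminal polyhistidine tag and DsRed fusion were expressed in E. coli BL21-CodonPlus and purified on Ni–NTA. A custom Agilent array, made double-stranded by primer extension with Cy5-dUTP and blocked with 2% BSA, was incubated with 200 nM protein in PBS, 2% BSA, salmon testes DNA and 50 µM zinc acetate at 25 °C for 1 h and then washed.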

Sequence | binding signal
TCAGATTAGTTGACTAGCAAGCTACTCCTAGTACAGGTTACGGAGTCACCTAGTGCAG | 6290 fluorescence intensity (a.u.)
CTTATTATAAAGATTTAATTATAACAAATATAATGGTATGCGGAGTCACCTAGTGCAG | 4800 fluorescence intensity (a.u.)
CAAAAGAACAATTATTGATCAACTAATGTACACGTCCCAGCGGAGTCACCTAGTGCAG | 13900 fluorescence intensity (a.u.)
GTTGTACCACTGATTGGACTGCCTGCTTACCGATAATTAACGGAGTCACCTAGTGCAG | 24500 fluorescence intensity (a.u.)
GTACAGTGTACTTGATTGAGTTGACAGTCATACTCTACTACGGAGTCACCTAGTGCAG | 18500 fluorescence intensity (a.u.)
CTCTCGATTGATTACCTAGTACTACTGCAATTCACATTGTCGGAGTCACCTAGTGCAG | 52200 fluorescence intensity (a.u.)
AATGACATGGCAATCTCACCTTGGAGGTTTGTGCTTTGAACGGAGTCACCTAGTGCAG | 4460 fluorescence intensity (a.u.)
AATAAAAGATTATCATATCTAAATAGAAGATATACCATCTCGGAGTCACCTAGTGCAG | 4160 fluorescence intensity (a.u.)
CCGTTGGATTGGAATCGGAGGGCCTACAATGACTGAGTGCCGGAGTCACCTAGTGCAG | 5860 fluorescence intensity (a.u.)
TCATTTCTCCAATCATAGGAGCTGGCGCATTGATCGATCACGGAGTCACCTAGTGCAG | 6160 fluorescence intensity (a.u.)
AATTAATCATGCAATAAAACAAATTTCGTTTTGCGTGCTACGGAGTCACCTAGTGCAG | 6310 fluorescence intensity (a.u.)
GAAATTGAAGATGATGTGACTGAAAAGTTGTGTATATGACCGGAGTCACCTAGTGCAG | 17200 fluorescence intensity (a.u.)
TCATGAAATTAATAGGATGCCACGTCGACTTGGTTGTTCCCGGAGTCACCTAGTGCAG | 3510 fluorescence intensity (a.u.)
TGTATTGCCTAATTAATTTTATGCGCCTTTAATTTACTGCCGGAGTCACCTAGTGCAG | 16800 fluorescence intensity (a.u.)
CAAAAGTGTTCAATCAAATATGAAAATGAGTATAATGCAACGGAGTCACCTAGTGCAG | 6990 fluorescence intensity (a.u.)
ATTGATTATTATTTTAAAATAAAATGGCGTGTTAGGTTTTCGGAGTCACCTAGTGCAG | 47300 fluorescence intensity (a.u.)
AAATGAGATGACAATGATGATGATGATGGTTTCATCACCCCGGAGTCACCTAGTGCAG | 4620 fluorescence intensity (a.u.)
ATCTTAATTTACCTTTCACTGCATCTAATATGTCACTTTGCGGAGTCACCTAGTGCAG | 20700 fluorescence intensity (a.u.)
TTTAATTAATTGTAGGACAAGATAGCAAACGTGTGGCTACCGGAGTCACCTAGTGCAG | 59900 fluorescence intensity (a.u.)
TTAAATAAATTACTTTTAAATTAATAAAATGTTTGAATATCGGAGTCACCTAGTGCAG | 5500 fluorescence intensity (a.u.)
GTGATTGACTGATTGTGTGATTGTGTGAAGTGTATTGGTTCGGAGTCACCTAGTGCAG | 65000 fluorescence intensity (a.u.)
TCACAAAATAATTAACTTTAAAATTAAATTTTAGCAGCAGCGGAGTCACCTAGTGCAG | 15100 fluorescence intensity (a.u.)

Sequence | binding signal
ATAATTATTTGTTTTCAGTCATGTATCTTCATCTTATACACGGAGTCACCTAGTGCAG | 6340 fluorescence intensity (a.u.)
AATTAATTGTCTGATCAGTGATCTTTATTAACTGTCGACGCGGAGTCACCTAGTGCAG | 28400 fluorescence intensity (a.u.)
CAATTAATTGCTTATCCGTGGCCTTGATCAATTACTGTGCCGGAGTCACCTAGTGCAG | 56600 fluorescence intensity (a.u.)
CTTTAATTGGTGCTTGTTAAACCTCTTAGTGCTTGTTAAACGGAGTCACCTAGTGCAG | 29200 fluorescence intensity (a.u.)
TTGTAATTACATAAATTATACGAATTGTAAAGATTTGGCACGGAGTCACCTAGTGCAG | 54600 fluorescence intensity (a.u.)
GCTATAAAATTGACTATAATTGATTTGGAGCCGGTAGTTGCGGAGTCACCTAGTGCAG | 63600 fluorescence intensity (a.u.)
TTGTGATTGATTTCACACCCAAACAACAAGTAGTCAGCTACGGAGTCACCTAGTGCAG | 61300 fluorescence intensity (a.u.)
ATAAATTTTATAAACTTGACTGCCTCTGGTTGTATATGCACGGAGTCACCTAGTGCAG | 23900 fluorescence intensity (a.u.)
AAAAGAATAATTTATTGTCTTGTTCAGTTAATCCCTCCCTCGGAGTCACCTAGTGCAG | 3330 fluorescence intensity (a.u.)
TTTCCATTAATAAATTGAAACATATTGAACTAGATCGTTCCGGAGTCACCTAGTGCAG | 15600 fluorescence intensity (a.u.)
AATATTATTTATATGTAATTACATAAGTAATATGTAATTTCGGAGTCACCTAGTGCAG | 9490 fluorescence intensity (a.u.)
GATGATGATGAGGAGGATGACCAGGATGGTGGAGACTGGGCGGAGTCACCTAGTGCAG | 4950 fluorescence intensity (a.u.)
ATTAATTAGCTCTAGATTAAGCTAATTGCCATCAATGGCTCGGAGTCACCTAGTGCAG | 46400 fluorescence intensity (a.u.)
GGCTAATTTGGCGAGGTAATACGGTAGTATAGCACGGTTACGGAGTCACCTAGTGCAG | 10500 fluorescence intensity (a.u.)
AATAATGAATTTAAAATAAAATAAAACTGCATGCAAGCGACGGAGTCACCTAGTGCAG | 5650 fluorescence intensity (a.u.)
GCAGATTAGTTGTGGCAAACATTCTCTTGTGTGCAGCACTCGGAGTCACCTAGTGCAG | 3650 fluorescence intensity (a.u.)
TTATTAATTCCATAATCAGAACTTTGATGTGATATAACCTCGGAGTCACCTAGTGCAG | 9130 fluorescence intensity (a.u.)
AATAAATTGTGTGGAAATTTAGCTTGCCCAATCAGATTGACGGAGTCACCTAGTGCAG | 16000 fluorescence intensity (a.u.)
TAAGGCAGAAAACCAAGGCCTTGACATTTCTTTTAGGACACGGAGTCACCTAGTGCAG | 65000 fluorescence intensity (a.u.)
CAAATGAGCTAATACTTAATTAATAATGCGCTAATGGATCCGGAGTCACCTAGTGCAG | 4340 fluorescence intensity (a.u.)
CATCTGGCGATTGCATATTAATTTGCATGGCGAAGCTTCCCGGAGTCACCTAGTGCAG | 5830 fluorescence intensity (a.u.)
